# Measurements published in PubChem BioAssay AID2576 (National Center for Advancing Translational Sciences (NCATS), 2010).
# Where “and” joins values, the source holds several entries; their conditions need not be identical. Identical values can stand only once. Records with an inconclusive call do not appear. A number with no mark means an inactive call. Calls of active or inactive are those of the source. Calls come from the whole dose curve; as a rule, active = well fitted activation curve with a large enough effect; inconclusive = small, poorly fitted or top-dose-only effect, or effect the other way; inactive = flat fitted curve, though single readings scatter.
# Molecular target: Pyruvate kinase PKM (Homo sapiens) (UniProt P14618)
# Sequence (P14618 whole entry, looked up, canonical isoform): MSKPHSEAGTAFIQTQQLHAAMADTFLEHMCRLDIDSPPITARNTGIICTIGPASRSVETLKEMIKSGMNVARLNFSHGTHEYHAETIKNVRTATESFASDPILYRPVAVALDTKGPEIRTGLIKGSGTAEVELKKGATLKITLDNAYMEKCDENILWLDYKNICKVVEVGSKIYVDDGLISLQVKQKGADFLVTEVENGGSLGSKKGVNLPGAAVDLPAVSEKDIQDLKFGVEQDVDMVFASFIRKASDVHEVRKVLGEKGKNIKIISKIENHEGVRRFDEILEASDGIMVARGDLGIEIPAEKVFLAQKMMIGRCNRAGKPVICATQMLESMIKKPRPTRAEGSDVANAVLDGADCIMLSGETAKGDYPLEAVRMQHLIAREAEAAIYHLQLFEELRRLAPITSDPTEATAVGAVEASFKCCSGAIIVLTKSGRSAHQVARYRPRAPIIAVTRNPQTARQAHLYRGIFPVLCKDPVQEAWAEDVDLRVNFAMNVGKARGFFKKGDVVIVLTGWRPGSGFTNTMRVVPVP
# Experiment: Secondary LDH Assay for Activators of Human Pyruvate Kinase M2 isoform: for Probe SAR
# Conditions: purified hPK-M2, LDH-coupled NADH fluorescence kinetic; series mostly up to 58.4 µM; activation: at the top concentration
# Description: NIH Chemical Genomics Center [NCGC] Matthew G. Vander Heiden, M.D., Ph.D. [Harvard Medical School, 77 Avenue Louis Pasteur, Boston, MA 02115] NCGC Assay Overview: Human pyruvate kinase muscle 2 (hPK-M2)enzyme was supplied as a highly purified (>95% pure) preparation from Harvard Medical School and a secondary assay was used to evaluate compounds. This assay couples the formation of pyruvate from hPK-M2 using lactate dehydrogenase (LDH) and NADH. The depletion of NADH is followed in a fluorescent-based kinetic assay that follows the formation of pyruvate to lactate, as catalyzed LDH (described by Hannaert et al., 2002)1 Pyruvate kinase substrates, PEP and ADP, were present in the assay at 0.1 mM and 4 mM respectively. In this kinetic assay initial rates were determined by following the fluorescence of NADH depletion.
# NCGC Assay Protocol Summary: Three uL of substrate mix (final concentration, 50 mM Tris-Cl pH 8.0, 200 mM KCl, 15 mM MgCl2, 0.1 mM PEP, 4.0 mM ADP, and 0.2 mM NADH) was dispensed into black-solid 1536 well plates. 23 nL of compounds were delivered by a pin tool and 1 uL of enzyme mix (final concentrations, 10 nM hPK-M2 and 1 uM of LDH) was added. Plates were immediately placed in ViewLux (Perkin Elmer) and NADH fluorescence was determined at 30 second exposure intervals for between 3 and 6 minutes. Data were normalized to the uninhibited and EC100 activation using known activators such as fructose-bis-phosphate.
SMILES,activation,Potency
O=C1CCc2cc(S(=O)(=O)Nc3cccnc3)ccc2N1,-4.47%,
Cc1nc(-c2ccc(S(=O)(=O)Nc3ccc(C)c(C)c3)s2)cs1,20.2%,
Cc1ccc(NS(=O)(=O)c2ccc3c(c2)oc(=O)n3C)cc1C,23.2%,
Cc1ccc(NS(=O)(=O)c2cccc(F)c2)cc1C,18.4%,
O=C1c2ccccc2C(=O)N1c1cnc2ccccc2c1,21.2%,
COc1ccc(Nc2c(-c3ccc(C)o3)nc3ccccn23)cc1,-5.07%,
CC(=O)N1CCCc2cc(S(=O)(=O)Nc3ccc(C)c(C)c3)ccc21,12.3%,
O=C1CCc2cc(S(=O)(=O)Nc3ccc(-c4ccccc4)cc3)ccc2N1,6.56%,
O=S1(=O)N=C(Oc2ccc(Cl)cc2)c2ccccc21,-1.7%,
CCCCN1C(=O)c2ccccc2C1=O,2.71%,
O=C1c2ccccc2C(=O)N1c1ccc(Cl)cc1,16.4%,
Cc1ccc(OC2=NS(=O)(=O)c3ccccc32)cc1,-2.38%,
Cc1cc2c(s1)c1cnn(Cc3cc(F)c(F)cc3F)c(=O)c1n2C,,398 nM (active)
Cc1cc(N2C(=O)c3ccccc3C2=O)no1,-1.03%,
Cc1cc2c(s1)c1cnn(Cc3c(Cl)ccc(C)c3F)c(=O)c1n2C,,562 nM (active)
COc1ccc(N2C(=O)c3ccccc3C2=O)cc1,1.75%,
Cc1ccc(NC(=O)c2ccc3c(c2)CCC(=O)N3)cc1C,-2.96%,
O=C1CCc2cc(S(=O)(=O)Nc3cccc(-c4ccccc4)c3)ccc2N1,15.2%,
O=C1c2ccccc2C(=O)N1c1ccccn1,-0.663%,
O=C1CCc2cc(S(=O)(=O)Nc3ccccc3-c3ccccc3)ccc2N1,5.58%,

SMILES,activation,Potency
O=C1CCc2cc(S(=O)(=O)Nc3ccc(F)cc3)ccc2N1,27%,
Cc1ccccc1Nc1c(-c2ccc(Cl)s2)nc2ccccn12,0.026%,
Cc1ccc(-c2nc3ccc(Cl)cn3c2Nc2ccccc2)o1,-2.32%,
COc1cccc(Cn2ncc3c4sc(S(C)=O)cc4n(C)c3c2=O)c1 (stereo not given),,410 nM (active) and 206 nM (active)
Cc1ccc(NS(=O)(=O)c2ccc3c(c2)CCC(=O)N3)cc1,,5170 nM (active)
Cc1ccc(NS(=O)(=O)c2ccc3c(c2)CCCC(=O)N3)cc1C,25.4%,
O=C1c2ccccc2C(=O)N1c1cccc2ccncc12,-6.87%,
O=C1CCc2cc(S(=O)(=O)Nc3ccncc3)ccc2N1,14.4%,
O=C1c2ccccc2C(=O)N1c1ccccc1O,-4.29%,
COc1ccc(OC2=NS(=O)(=O)c3ccccc32)cc1,1.11%,
Cc1ccc(N2C(=O)c3ccccc3C2=O)c(C)c1,1.44%,
O=S1(=O)N=C(Oc2ccccc2Cl)c2ccccc21,4.09%,
O=C1c2ccccc2C(=O)N1c1ccncc1,11.9%,
CC(=O)Nc1ccc(S(=O)(=O)Nc2ccc(C)c(C)c2)cc1,5.65%,
O=C1NS(=O)(=O)c2ccccc21,-4.58%,
CC(=O)N1c2ccc(S(=O)(=O)Nc3ccc(C)c(C)c3)cc2CC1C (stereo not given),18.2%,
Cc1ccc(NS(=O)(=O)c2cc3c(cc2N(C)C)NC(=O)CC3)cc1C,,1030 nM (active)
O=S1(=O)N=C(Oc2ccccc2)c2ccccc21,2.56% [at 82.8 µM],
CC(=O)Nc1cccc(S(=O)(=O)Nc2ccc(C)c(C)c2)c1,11.3%,
COc1cccc(N2C(=O)c3ccccc3C2=O)n1,5.33%,
